Inconclusive results are not listed. The source made the active and inactive calls. Calls follow the shape of the dose curve; as a rule, active = well fitted cell-killing curve with a large enough effect; inconclusive = small, poorly fitted or top-dose-only effect, or effect the other way; inactive = flat fitted curve, though single readings scatter.
Columns and labels:
Test in all cases: Primary qHTS to identify gynecologic anti-cancer compounds using libraries of approved drugs and bioactive compounds (AID 1345084); also: nearly all actives have a fitted effect of over 55% in size
C33A = conditions: Gynecologic cancer cell panel viability, ATPlite luminescence, 48 h; series mostly up to 57.5 µM
In short: (§1)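 In this quantitative HTS, cell killing is estimated from loss of ATP-dependent luciferase light. Cells see five compound concentrations over a 48 h exposure.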

CAOV3 = conditions: Gynecologic cancer cell panel viability, ATPlite luminescence, 48 h; series mostly up to 57.5 µM
In short: as §1

CASKI = conditions: Gynecologic cancer cell panel viability, ATPlite luminescence, 48 h; series mostly up to 57.5 µM
In short: as §1

Es-2 = conditions: Gynecologic cancer cell panel viability, ATPlite luminescence, 48 h; series mostly up to 57.5 µM
In short: as §1

HeLa = conditions: Gynecologic cancer cell panel viability, ATPlite luminescence, 48 h; series mostly up to 57.5 µM
In short: as §1

Hek293T = conditions: Gynecologic cancer cell panel viability, ATPlite luminescence, 48 h, control line for the selectivity index; series mostly up to 57.5 µM
In short: as §1

JEG-3 = conditions: Gynecologic cancer cell panel viability, ATPlite luminescence, 48 h; series mostly up to 57.5 µM
In short: as §1
% is scaled to controls: 0 for no effect and ±100 for the full control effect.

NC(=O)c1nc(Nc2ccccc2)sc1NC(=O)C1CCCCC1
inactive: Potency (C33A) | Potency (CAOV3) | Potency (CASKI) | Potency (Es-2) | Potency (HeLa) | Potency (Hek293T) | Potency (JEG-3)

O=C(O)c1cccc(-c2ccc(-c3cn(C(=O)N4CCCCC4Cc4ccccc4)nn3)cc2)c1 (stereo not drawn)
inactive: Potency (C33A) | Potency (CAOV3) | Potency (CASKI) | Potency (Es-2) | Potency (HeLa) | Potency (Hek293T) | Potency (JEG-3)

N#Cc1cnc2c(Cl)cc(NCc3cn(CCN4CCCCCC4)nn3)cc2c1Nc1ccc(F)c(Cl)c1
inactive: Potency (C33A) | Potency (CAOV3) | Potency (CASKI) | Potency (Es-2) | Potency (HeLa) | Potency (Hek293T) | Potency (JEG-3)

N#CC(CCCN1CCN(/N=C/c2cccnc2)CC1)(c1ccccc1)c1ccccc1
inactive: Potency (C33A) | Potency (CAOV3) | Potency (CASKI) | Potency (Es-2) | Potency (HeLa) | Potency (Hek293T) | Potency (JEG-3)

CC(=O)O[C@@H]1C[C@]2(C)[C@@]3(CCC4[C@@]5(C)CC[C@H](O[C@@H]6O[C@H](C(=O)O)[C@@H](O)[C@H](OC7OC(CO)C(O)C(O)[C@H]7O[C@@H]7O[C@@H](C)[C@H](O)[C@@H](O)[C@H]7O[C@@H]7OC[C@](O)(CO)[C@H]7O)[C@H]6OC6OC(CO)C(O)C(O)C6O)C(C)(C)C5CC[C@]42C)OC[C@@]12CCC(C)(C)CC23 (stereo partly drawn)
inactive: activity change, negative = cytotoxicity (C33A) 2.65% [at 6.55 µM] | activity change, negative = cytotoxicity (CAOV3) 0.174% [at 6.55 µM] | activity change, negative = cytotoxicity (CASKI) 16.9% [at 6.55 µM] | activity change, negative = cytotoxicity (Es-2) -3.44% [at 6.55 µM] | activity change, negative = cytotoxicity (HeLa) -0.755% [at 6.55 µM] | activity change, negative = cytotoxicity (Hek293T) -10.7% [at 6.55 µM] | activity change, negative = cytotoxicity (JEG-3) -4.85% [at 6.55 µM]

OC[C@H]1O[C@@H](OC/C=C/c2ccc(O)cc2)[C@H](O)[C@@H](O)[C@@H]1O
inactive: Potency (C33A) | Potency (CAOV3) | Potency (CASKI) | Potency (Es-2) | Potency (HeLa) | Potency (Hek293T) | Potency (JEG-3)

CCC(=O)N1CCOc2c(cc(-c3ccc(OC)c(OC)c3)cc2OC[C@H]2CCCN(C)C2)C1
inactive: Potency (C33A) | Potency (CAOV3) | Potency (CASKI) | Potency (Es-2) | Potency (HeLa) | Potency (Hek293T) | Potency (JEG-3)

COc1ccccc1OCCNCC(O)CCOc1cccc2[nH]c3ccccc3c12 (stereo not drawn)
inactive: Potency (C33A) | Potency (CAOV3) | Potency (CASKI) | Potency (Es-2) | Potency (HeLa) | Potency (Hek293T) | Potency (JEG-3)

Nc1nc(OCc2cc(Br)cs2)c2[nH]cnc2n1
inactive: Potency (C33A) | Potency (CAOV3) | Potency (CASKI) | Potency (Es-2) | Potency (HeLa) | Potency (Hek293T) | Potency (JEG-3)

Nc1nc2c(nc(Br)n2[C@@H]2O[C@@H]3COP(=O)(O)O[C@H]3[C@H]2O)c(=O)[nH]1
inactive: Potency (C33A) | Potency (CAOV3) | Potency (CASKI) | Potency (Es-2) | Potency (HeLa) | Potency (Hek293T) | Potency (JEG-3)

C/C=C/CCC1Cc2cc(O)c(CCCC)c(O)c2C(=O)O1 (stereo not drawn)
inactive: Potency (C33A) | Potency (CAOV3) | Potency (CASKI) | Potency (Es-2) | Potency (HeLa) | Potency (Hek293T) | Potency (JEG-3)

O=C(O)CCc1nccc2c1[nH]c1ccccc12
inactive: Potency (C33A) | Potency (CAOV3) | Potency (CASKI) | Potency (Es-2) | Potency (HeLa) | Potency (Hek293T) | Potency (JEG-3)

C=C1C(=O)OC2/C=C(\C)CC3C=C(CC/C=C(\C)CCC12)C(=O)O3 (stereo not drawn)
inactive: Potency (C33A) | Potency (CAOV3) | Potency (CASKI) | Potency (Es-2) | Potency (HeLa) | Potency (Hek293T) | Potency (JEG-3)

C=C(C(=O)O)[C@@H]1CC=C(CCC(C)=O)[C@@H](C)CC1
inactive: Potency (C33A) | Potency (CAOV3) | Potency (CASKI) | Potency (Es-2) | Potency (HeLa) | Potency (Hek293T) | Potency (JEG-3)

COc1cc2c(cc1OCCCN1CCCC1)N=C(N)C21CCC1
inactive: Potency (C33A) | Potency (CAOV3) | Potency (CASKI) | Potency (Es-2) | Potency (HeLa) | Potency (Hek293T) | Potency (JEG-3)

CN(C)c1ccnc2sc3c(=O)n(N4CCCCCC4)cnc3c12
inactive: Potency (C33A) | Potency (CAOV3) | Potency (CASKI) | Potency (Es-2) | Potency (HeLa) | Potency (Hek293T) | Potency (JEG-3)

COc1ccc([C@H]2Cc3cccc(O)c3C(=O)O2)cc1OC
inactive: Potency (C33A) | Potency (CAOV3) | Potency (CASKI) | Potency (Es-2) | Potency (HeLa) | Potency (Hek293T) | Potency (JEG-3)

Cc1nc(C(=O)N2CCC[C@H]2Cc2nnc(-c3ccccc3)o2)c(-c2ccccc2F)s1
inactive: Potency (C33A) | Potency (CAOV3) | Potency (CASKI) | Potency (Es-2) | Potency (HeLa) | Potency (Hek293T) | Potency (JEG-3)

Cc1cc(C)cc(-c2cnc3cc(Cl)c(-c4cccc(O)c4)cc3c2OCCCN)c1
inactive: Potency (C33A) | Potency (CAOV3) | Potency (CASKI) | Potency (Es-2) | Potency (HeLa) | Potency (Hek293T) | Potency (JEG-3)

N#Cc1ccc(N2N=C3c4ccc(C(=O)O)cc4CC[C@@H]3[C@@H]2C2CCCC2)cc1Cl
inactive: Potency (C33A) | Potency (CAOV3) | Potency (CASKI) | Potency (Es-2) | Potency (HeLa) | Potency (Hek293T) | Potency (JEG-3)

Cc1onc(-c2ccccc2)c1C(=O)N1CCN(c2ccc([N+](=O)[O-])cc2Cl)CC1
inactive: Potency (C33A) | Potency (CAOV3) | Potency (CASKI) | Potency (Es-2) | Potency (HeLa) | Potency (Hek293T) | Potency (JEG-3)

Cc1cccc(CC(=O)N2CCc3c2ccc(-c2cn(C)c4ncnc(N)c24)c3F)n1
inactive: Potency (C33A) | Potency (CAOV3) | Potency (CASKI) | Potency (Es-2) | Potency (HeLa) | Potency (Hek293T) | Potency (JEG-3)

COC(=O)/C=C/C=C/C(=O)OC1C=C2COC(=O)C2(O)C2(C)CCCC(C)(C)C12 (stereo not drawn)
inactive: Potency (C33A) | Potency (CAOV3) | Potency (CASKI) | Potency (Es-2) | Potency (HeLa) | Potency (Hek293T) | Potency (JEG-3)

Cc1ccc(F)cc1S(=O)(=O)N[C@@H]1CCN(Cc2ccc(OC(C)C)cc2)C1
inactive: Potency (C33A) | Potency (CAOV3) | Potency (CASKI) | Potency (Es-2) | Potency (HeLa) | Potency (Hek293T) | Potency (JEG-3)

COC1C(OC(=O)/C=C/C=C/C=C/C=C/C(=O)O)CCC2(CO2)C1C1(C)OC1CC=C(C)C (stereo not drawn)
inactive: Potency (C33A) | Potency (CAOV3) | Potency (CASKI) | Potency (Es-2) | Potency (HeLa) | Potency (Hek293T) | Potency (JEG-3)

CC12CCC3C1C(c1c(cc(O)c(C(=O)c4ccccc4)c1O)O2)C3(C)C (stereo not drawn)
inactive: Potency (C33A) | Potency (CAOV3) | Potency (CASKI) | Potency (Es-2) | Potency (HeLa) | Potency (Hek293T) | Potency (JEG-3)

C/C=C/C1=CC2=C(CO1)C(=O)C(C)(OC(=O)c1c(C)cc(O)cc1OC)C(O)C2 (stereo not drawn)
inactive: Potency (C33A) | Potency (CAOV3) | Potency (CASKI) | Potency (Es-2) | Potency (HeLa) | Potency (Hek293T) | Potency (JEG-3)

NS(=O)(=O)c1ccc(N2N=C(c3ccccc3)CC2c2ccccc2)cc1 (stereo not drawn)
inactive: Potency (C33A) | Potency (CAOV3) | Potency (CASKI) | Potency (Es-2) | Potency (HeLa) | Potency (Hek293T) | Potency (JEG-3)

C/C=C(/C)C(=O)OC1C=C2C3C(C)C(C)C(OC(=O)C(C)C(C)O)CC3(C)CCC2(C)C2(C)CC(OC(C)=O)C3C(C)(C)C(O)C(=O)CC3(C)C12 (stereo not drawn)
inactive: Potency (C33A) | Potency (CAOV3) | Potency (CASKI) | Potency (Es-2) | Potency (HeLa) | Potency (Hek293T) | Potency (JEG-3)

CC1=C(C(=O)Nc2cc(Cl)ccc2Cl)C(c2ccco2)C2=C(CCCC2=O)N1 (stereo not drawn)
inactive: Potency (C33A) | Potency (CAOV3) | Potency (CASKI) | Potency (Es-2) | Potency (HeLa) | Potency (Hek293T) | Potency (JEG-3)

COc1ccc(C2Oc3c(OC)cc(CCCO)cc3C2COC2OC(CO)C(O)C(O)C2O)cc1OC (stereo not drawn)
inactive: Potency (C33A) | Potency (CAOV3) | Potency (CASKI) | Potency (Es-2) | Potency (HeLa) | Potency (Hek293T) | Potency (JEG-3)

CCOc1ccc(-n2c([C@@H](C)N(Cc3cccnc3)C(=O)Cc3ccc(OC(F)(F)F)cc3)nc3ncccc3c2=O)cc1
inactive: Potency (C33A) | Potency (CAOV3) | Potency (CASKI) | Potency (Es-2) | Potency (HeLa) | Potency (Hek293T) | Potency (JEG-3)

C/C(=C\CO[C@@H]1O[C@H](CO[C@H]2OC[C@](O)(CO)[C@H]2O)[C@@H](O)[C@H](O)[C@H]1O)C(C)(C)O
inactive: Potency (C33A) | Potency (CAOV3) | Potency (CASKI) | Potency (Es-2) | Potency (HeLa) | Potency (Hek293T) | Potency (JEG-3)

CC(C)(C)C1CCN(C(=O)n2ncc(C(O)(c3ccccc3)c3ccccc3)n2)CC1
inactive: Potency (C33A) | Potency (CAOV3) | Potency (CASKI) | Potency (Es-2) | Potency (HeLa) | Potency (Hek293T) | Potency (JEG-3)

Reference: PubChem BioAssay (NCATS)
